In the library only some 6.6% were active in any assay of this set; here they are far more common.
SW480 rereplic: DNA re-replication induction in SW480 cells; SW480 DNA re-replication, Hoechst DNA content imaging, 48 h; Potency, µM (series often up to 46.1 µM), without a hit: at the top dose re-replication activation, actives largely listed as activators; actives 1.8% (n = 340,000); AID 624297; note: % of control where 0% means no effect; nearly all actives have a fitted effect of over 55% in size
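Compounds, transferred as 23 nL by pin tool, were incubated with cells for 48 hr; DNA content per nucleus was then quantified by Hoechst staining and fluorescence plate imaging.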
KB-3-1 tox: KB-3-1 parental cell cytotoxicity; Potency, µM (titrated, usually from 46.1 µM), usual class: cytotoxic; actives 1.4% (n = 400,000); KB-3-1 viability, CellTiter-Glo ATP luminescence, 72 h; note: % is set by controls: 0 for no effect and ±100 for the full control effect; nearly all actives have a fitted effect of over 60% in size
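Cytotoxicity in the drug-sensitive parental line KB-3-1 was scored as loss of CellTiter-Glo luminescence following 72 h incubation with compound. Values come from curve fitting of normalized concentration-response data.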
KB-V1 MDR tox: kills drug-selected multidrug resistant KB-V1 cells; actives 3.4% (n = 400,000); KB-V1 MDR cells viability, CellTiter-Glo, 72 h; Potency, µM (top dose mostly 46.1 µM), most hits filed as cytotoxic; note: % is set by controls: 0 for no effect and ±100 for the full control effect; nearly all actives have a fitted effect of over 60% in size
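KB-V1 MDR subline cells in DMEM (phenol-red free, 10% FBS) exposed to compounds in qHTS concentration series for 72 h at 37 degrees C. Viability read by CellTiter-Glo luminescence; concentration-effect curves fitted after normalization and correction.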
MCF10A rerep: inducers of DNA re-replication in MCF 10A breast cells; actives 2.9% (n = 350,000); Potency, µM (highest dose often 46.1 µM), for inactives: at the top dose activity, positive = re-replication, hits mostly activators; AID 624296; MCF 10A DNA re-replication, Hoechst nuclear intensity, 48 h; note: % of control where 0% means no effect; nearly all actives have a fitted effect of over 50% in size
RGS4 inhibitor: human RGS4 inhibition. P49798. Potency, µM (top dose mostly 114 µM), for inactives: at the top dose activity change, negative = inhibition, most hits filed as inhibitors. Transcreener GDP fluorescence polarization, RGS4-accelerated GTP hydrolysis. actives 0.039% (n = 390,000); note: % is set by controls: 0 for no effect and ±100 for the full control effect; nearly all actives have a fitted effect of over 75% in size
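MLSMR compounds (23 nl, pin-transferred) preincubated 10 min at room temperature with a 500nM (2x) first reagent, then RGS4 at 900nM (2x) plus Transcreener GDP mix added; fluorescence polarization (620/688 nm) read before and after 90 min at 30 °C.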
TSG101-PTAP inh: blocks PTAP/TSG101 interaction to inhibit HIV-1 budding | Q99816 | Fluorescence polarization, FITC-PTAP peptide / Tsg101 binding | Potency, µM (highest dose often 115 µM), without a hit: at the top dose activity change, negative = inhibition, actives largely listed as inhibitors | 340,000 tested, under 10 active; active = well fitted inhibition curve with a large enough effect in the main read-out, with a control signal flat, not every such curve was filed as active; inconclusive = small, poorly fitted or top-dose-only effect, or effect the other way, or a change in a side signal; inactive = no such curve, though single readings can be large or run the other way; note: % of control where 0% means no effect
Target sequence (Q99816 whole entry, looked up): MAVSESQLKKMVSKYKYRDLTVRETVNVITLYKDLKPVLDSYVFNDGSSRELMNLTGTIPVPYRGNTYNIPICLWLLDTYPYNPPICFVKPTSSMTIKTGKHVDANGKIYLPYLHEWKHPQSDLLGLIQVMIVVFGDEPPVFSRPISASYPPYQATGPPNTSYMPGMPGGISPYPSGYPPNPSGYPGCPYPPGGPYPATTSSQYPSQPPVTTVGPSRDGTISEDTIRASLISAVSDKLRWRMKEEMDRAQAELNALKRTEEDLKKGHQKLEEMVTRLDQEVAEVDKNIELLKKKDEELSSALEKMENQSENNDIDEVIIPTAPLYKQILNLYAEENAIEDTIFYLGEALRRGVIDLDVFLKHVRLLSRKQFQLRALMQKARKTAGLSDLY
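Compounds were pin-transferred onto Tsg101 binding domain (10 uM final) in HEPES pH 7.5 buffer, then FITC-PTAP peptide was added at 50 nM final. After 20 min at RT, polarization reported peptide displacement across a qHTS concentration series.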
The depositor's hits bear a star. Unless noted, calls come from the whole dose curve; as a rule, active = well fitted curve in the direction sought with a large enough effect; inconclusive = small, poorly fitted or top-dose-only effect, or another doubt; inactive = no such curve, though single readings can be large; an effect the other way counts as inactive or inconclusive. Potency is the fitted concentration of half-maximal effect.

What do the screens show for `CCCN1Cc2cccc(C(=O)Nc3ccc(OC)cc3OC)c2C1=O`?
KB-3-1 tox: inactive; KB-V1 MDR tox: inactive; RGS4 inhibitor: -4%

How did CCOC(=O)N1CCN(Cc2cc(=O)oc3ccc(Cl)cc23)CC1 do in these assays?
SW480 rereplic: -17%; KB-3-1 tox: inactive; KB-V1 MDR tox: 18µM*; MCF10A rerep: 6%; RGS4 inhibitor: -12%; TSG101-PTAP inh: 0%

What do the screens show for `Oc1cccc(-c2nc(-c3cccs3)c(-c3cccs3)[nH]2)c1`?
RGS4 inhibitor: 12%

What do the screens show for `Cc1ccccc1NC(=O)CN1C(=O)S/C(=C\c2ccc(-c3cc(C(=O)O)ccc3C)o2)C1=O`?
SW480 rereplic: 9%; KB-3-1 tox: inactive; KB-V1 MDR tox: inconclusive; MCF10A rerep: inconclusive; RGS4 inhibitor: inconclusive; TSG101-PTAP inh: inconclusive

How did CCS(=O)(=O)c1ncc(Cl)c(C(=O)Nc2ccc(S(=O)(=O)N(C)c3ccccc3)cc2)n1 do in these assays?
SW480 rereplic: 10µM*; KB-3-1 tox: 2.6µM*; KB-V1 MDR tox: inconclusive; MCF10A rerep: inconclusive; RGS4 inhibitor: inconclusive; TSG101-PTAP inh: 4%

Results for CC(=O)c1cc2c(cc1NS(=O)(=O)c1ccccc1)OCO2 ?
SW480 rereplic: 1%; KB-3-1 tox: inactive; KB-V1 MDR tox: inactive; MCF10A rerep: 5%; RGS4 inhibitor: -37%; TSG101-PTAP inh: -2%

What do the screens show for `CCOc1cc(C(=O)N2CC(=O)Nc3ccc(F)cc3C2c2ccccc2)cc(OCC)c1OCC` (stereo unspecified)?
KB-3-1 tox: inactive; KB-V1 MDR tox: inactive; RGS4 inhibitor: 26%

How did c1ccc2c(c1)sc[n+]2CCC1CCCCC1 do in these assays?
KB-3-1 tox: inactive; KB-V1 MDR tox: inactive

What do the screens show for `COc1cccc(OC)c1C(=O)Nc1sc2c(c1C(N)=O)CCN(Cc1ccccc1)C2`?
SW480 rereplic: -1%; KB-3-1 tox: inactive; KB-V1 MDR tox: inactive; MCF10A rerep: 2%; RGS4 inhibitor: 11%; TSG101-PTAP inh: -1%

What do the screens show for `C=CCN1C(=O)S/C(=C/c2ccc(Sc3nc4ccccc4[nH]3)o2)C1=O`?
SW480 rereplic: 22%; KB-3-1 tox: inconclusive; KB-V1 MDR tox: 3.7µM*; MCF10A rerep: inconclusive; RGS4 inhibitor: -42%; TSG101-PTAP inh: 1%

What do the screens show for `Cc1ccc2nsnc2c1S(=O)(=O)N1CCN(CCc2ccccc2)CC1`?
SW480 rereplic: 1%; KB-3-1 tox: inconclusive; KB-V1 MDR tox: 12µM*; MCF10A rerep: 16%; RGS4 inhibitor: 9%; TSG101-PTAP inh: -6%

Results for CN(C)CCNC(=O)c1coc(=O)c(Br)c1 ?
SW480 rereplic: 2%; KB-3-1 tox: inactive; KB-V1 MDR tox: inactive; MCF10A rerep: 22%; RGS4 inhibitor: -4%; TSG101-PTAP inh: -1%

How did CCOC(=O)c1cccc(NC(=O)Nc2ccc3c(c2)N(C)C(=O)c2ccccc2S3)c1 do in these assays?
KB-3-1 tox: inactive; KB-V1 MDR tox: inactive; RGS4 inhibitor: -12%

What do the screens show for `CC(C)(C)NC(=O)C(CCc1ccccc1)n1c(=O)c(-c2cc3ccccc3[nH]2)nc2ccccc21` (stereo unspecified)?
KB-3-1 tox: inactive; KB-V1 MDR tox: inconclusive

Results for Cc1ccc(OCC(=O)Nc2cc(S(=O)(=O)N3CCOCC3)ccc2N2CCCC2)cc1 ?
SW480 rereplic: inconclusive; KB-3-1 tox: inactive; KB-V1 MDR tox: inactive; MCF10A rerep: -2%; RGS4 inhibitor: 12%; TSG101-PTAP inh: -4%

Results for Cc1nn(Cc2ccc(Cl)c(Cl)c2)c(C)c1NC(=O)c1cc(-c2ccco2)on1 ?
SW480 rereplic: inconclusive; KB-3-1 tox: inconclusive; KB-V1 MDR tox: 5.2µM*; MCF10A rerep: inconclusive; RGS4 inhibitor: 3%; TSG101-PTAP inh: 3%

High-throughput results (PubChem BioAssay)
